# Bioassay records deposited in PubChem by National Center for Advancing Translational Sciences (NCATS).
# IMPase inh: membrane-permeable compound that blocks inositol monophosphatase | CHO-M1 cells, IP1 accumulation, HTRF TR-FRET ratio | inhibition (IP1 accumulation), % at 46.1 µM | 120,000 tested, under 10 active | AID 901; active means well fitted curve in the direction sought with a large enough effect in the signal ratio, not every such curve was filed as active; inconclusive means small, poorly fitted or top-dose-only effect, or a change in a side signal; inactive means no such curve, though single readings can be large or run the other way; the % refers to the signal ratio;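 further: cells stimulated with carbachol in lithium chloride buffer; plate controls were DMSO basal wells for no effect and reference inhibitor wells for full effect; higher means more IMPase inhibition seen as more IP1 and lower FRET ratio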
#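 In this qHTS, compounds (final up to 46 uM) act on CHO-M1 cells that are then activated through the M1 receptor with carbachol, in pH 7.4 buffer containing 50 mM LiCl, for 30 min. IP1 accumulation is quantified by the IP-One immunoassay.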
# ALOX15B inhib: inhibitors of human 15-lipoxygenase 2 (ALOX15B); O15296; purified 15hLO-2, xylenol orange hydroperoxide absorbance; Potency, µM (titrated, usually from 57.1 µM), for inactives: at the top dose activity change, negative = inhibition, actives largely listed as inhibitors; 110,000 tested, 0.56% active; AID 881; further: potency means the concentration at half of the fitted maximal effect; nearly all actives have a fitted effect of over 60% in size
# Target sequence (O15296 whole entry, looked up): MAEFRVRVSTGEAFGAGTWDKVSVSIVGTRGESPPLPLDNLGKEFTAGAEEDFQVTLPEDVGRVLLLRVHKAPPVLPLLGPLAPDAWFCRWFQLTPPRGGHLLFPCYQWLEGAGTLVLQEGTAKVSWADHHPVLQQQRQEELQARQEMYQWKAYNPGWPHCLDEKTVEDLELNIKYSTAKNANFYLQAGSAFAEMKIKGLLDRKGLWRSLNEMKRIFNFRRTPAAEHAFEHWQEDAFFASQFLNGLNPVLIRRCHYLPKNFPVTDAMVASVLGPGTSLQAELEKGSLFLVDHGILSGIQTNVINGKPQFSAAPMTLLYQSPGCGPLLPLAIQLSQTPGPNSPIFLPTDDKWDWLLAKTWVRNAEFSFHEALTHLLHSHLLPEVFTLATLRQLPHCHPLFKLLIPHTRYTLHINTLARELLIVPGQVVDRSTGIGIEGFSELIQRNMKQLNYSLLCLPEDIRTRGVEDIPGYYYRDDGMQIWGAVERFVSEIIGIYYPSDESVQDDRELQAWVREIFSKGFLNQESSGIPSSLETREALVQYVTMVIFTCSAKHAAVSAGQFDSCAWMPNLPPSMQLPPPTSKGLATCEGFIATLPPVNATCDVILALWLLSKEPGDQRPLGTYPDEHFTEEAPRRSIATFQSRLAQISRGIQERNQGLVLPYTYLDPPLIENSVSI
#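 Purified human 15hLO-2 (50 nM final) preincubated with compounds 15 min at room temperature in 25 mM Hepes pH 7.5, 0.01% Triton X-100, then 45 uM arachidonic acid added for 90 min; hydroperoxide detected via ferrous/xylenol orange, 573/405 nm absorbance ratio.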
# PNC inhibitor: blocks assembly of the perinucleolar compartment; PC3M PTB-GFP, PNC prevalence imaging, 16 h; stronger effect = lower value; activity change (PNC), negative = inhibition, % at 10 µM; 140,000 tested, 3.1% active;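 active means readout at or below -70, meaning at least 70% loss of cells showing the perinucleolar compartment, a nuclear body marking cancer cells; inconclusive means readout between -30 and a set limit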;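 further: plate controls were DMSO wells for no effect and camptothecin positive control wells for full effect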
#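 Compounds are pinned in duplicate onto adhered PC3M cells stably expressing GFP-tagged PTB and incubated 16 h at 37 C. Cells are then fixed, nuclei stained with Hoechst, and PNC-positive cells counted.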
# 12-hLO inh: inhibitors of human 12-lipoxygenase (ALOX12). Potency, µM (doses to about 57.1 µM), inactives show top-dose activity change, negative = inhibition, most hits filed as inhibitors. 150,000 tested, 0.12% active. P18054. purified 12-hLO, xylenol orange hydroperoxide absorbance; further: potency means the concentration at half of the fitted maximal effect; nearly all actives have a fitted effect of over 55% in size
#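 Lipoxygenase turnover measured by absorbance at 573 and 405 nm after Fe-XO development. Human 12hLO 150 nM, arachidonate 40 uM, pH 7.0 Hepes buffer with detergent; 15 min compound preincubation, 30 min reaction.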
# IMPase Li inh: IMPase inhibition in cells with lithium potentiation | 210,000 tested, 0.35% active | AID 1457 | CHO-M1 cells, IP1 TR-FRET (IP-One), carbachol + lithium | Potency, µM (doses to about 59.4 µM), for the others: at the top dose activity, negative = IMPase inhibition, actives largely listed as inhibitors;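 further: IP1 builds up when IMPase is blocked and the TR-FRET signal falls; potency means the concentration at half of the fitted maximal effect; plate controls were basal vehicle for no effect and high inhibitor control for full effect; nearly all actives have a fitted effect of over 50% in size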
#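 Lithium-sensitised IP1 accumulation assay; M1-expressing CHO cells treated 30 min at 37C with compound. Competitive antibody detection by time-resolved FRET followed a 10 min room-temperature lysis step.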
# Active calls of the source: *; ? = inconclusive; nt = no result shown; [ ] = dose if it differs, or a comment. Shown is part of a subset that was picked to be rich in hits. Unless noted, the call rests on the fitted dose curve; in most records, active means well fitted curve in the direction sought with a large enough effect; inconclusive means small, poorly fitted or top-dose-only effect, or another doubt; inactive means no such curve, though single readings can be large; an effect the other way counts as inactive or inconclusive. Unless noted, on the % scale 0 is the no-effect control and ±100 the full control effect.
SMILES,IMPase inh,ALOX15B inhib,PNC inhibitor,12-hLO inh,IMPase Li inh
O=C(CCCn1c(=O)c2sccc2n(CC(=O)NCc2ccco2)c1=O)NCc1ccco1,-8,2%,9,-2%,-2%
O=C(c1cc(C(F)(F)F)cc(C(F)(F)F)c1)N1CCC[C@@]2(CCN(Cc3ccncc3)C2)C1,nt,20%,nt,3%,-7%
CC(=O)N1CCC2(CC1)CN(C(c1ccccc1)c1ccccc1)C2,nt,18%,nt,8%,-3%
O=C(NC(=S)Nc1ccc(N2CCCC2)cc1)c1ccccc1[N+](=O)[O-],nt,nt,-83*,-2%,4%
c1csc(CNc2nc(-c3ccc4c(c3)OCO4)nc3ccccc23)c1,nt,-9%,nt,nt,11%
O=C(NCN1C(=O)C2C3C=CC(C3)C2C1=O)Nc1nccs1 (stereo not given),-4,nt,-100*,1%,0%
Cn1c(N)c(C(=O)COC(=O)CCCc2c[nH]c3ccccc23)c(=O)n(C)c1=O,6,1%,-80*,-7%,2%[38.3 µM]
CN(C)c1ccc(/C=C2\CCC/C(=C\c3ccccc3)C2=O)cc1,-11,nt,-24,-2%,2%
O=C(Nc1ccccc1C(=O)NCc1ccco1)c1ccccc1,15,5%,?,0%,20%[38.3 µM]
O=C(c1cccnc1)N1CCN(C(=O)c2ccco2)CC1,0,nt,-100*,-4%,3%
COc1cnn(-c2ccccc2)c(=O)c1SCc1ccc(Cl)cc1Cl,11,-3%,?,-17%,14%[38.3 µM]
CCSc1nnc(NC(=O)c2cccc(OCc3c(C)noc3C)c2)s1,5,-7%,-111*,0%,-1%[38.3 µM]
CC(=O)N1CCCc2cc(S(=O)(=O)NCCC3=CCCCC3)ccc21,-4,4%,-86*,1%,18%
Cc1onc(-c2ccccc2Cl)c1C(=O)Nc1nnc(-c2ccc(Br)cc2)s1,?,-8%,-12,-3%,8.9µM*
CC(C)C(=O)NCCc1c[nH]c2ccccc12,nt,nt,-124*,2%,-8%
O=[N+]([O-])c1cccc2ccc(/C=C/c3ccc(F)cc3)nc12,nt,nt,-114*,-12%,0%
O=C(NC[C@H]1CCCCN1)c1cc(OCC(F)(F)F)ccc1OCC(F)(F)F,-5,20%,nt,1%,2%
CC(C)(C)NC(=S)Nc1ccc(Nc2ccccc2)cc1,5,16µM*,54,?,6%[38.3 µM]
Cn1c(=O)c(-c2cc(F)cc(F)c2)nc2cnc(N3CCNCC3)nc21,nt,18%,nt,nt,6%
Cc1noc(C)c1-c1nc(NCc2cccs2)c2ccccc2n1,nt,-28%,nt,nt,4%
COc1ccc(-c2noc(CCC(N)=O)n2)cc1OC,2,0%,-113*,2%,-6%
CCN1C(=O)C(CC(=O)Nc2ccc(OC)cc2)N(Cc2cccs2)C1=S (stereo not given),1,-15%,-8,-1%,9%[38.3 µM]
COc1cccc(/C=C2\N=C3CCCCCN3C2=O)c1,-7,-2%,27,-11%,17%[38.3 µM]
CCOc1ccc(/C(O)=C2/C(=O)C(=O)N(CCOCCO)C2c2ccc(F)cc2)cc1 (stereo not given),?,6%,6,-4%,11µM*
CCOc1cc(C)c(Cl)cc1S(=O)(=O)n1cnc2ccccc21,8,8%,-107*,-3%,31%[38.3 µM]
SMILES,IMPase inh,ALOX15B inhib,PNC inhibitor,12-hLO inh,IMPase Li inh
O=C(CSc1nc2ccccc2n1-c1ccccc1)Nc1ncc(Cl)cc1Cl,-8,nt,-107*,-6%,22%
COc1ccc(NC(=O)NC2CCN(C(C)C)CC2)c(OC)c1,-7,5%,-80*,1%,21%[38.3 µM]
Cc1cc(=O)oc2cc(OCC(=O)N3CCOCC3)ccc12,-4,nt,-100*,-11%,3%
CCOC(=O)CSc1nc2cc(OCC)ccc2cc1C#N,7,-8%,8,-3%,?
COC(=O)C1(C(=O)OC)CC2=CC(CC2=O)Cc2ccccc2[C@@H]1C[N+](=O)[O-] (stereo not given in full),nt,nt,nt,nt,1%
COc1cc(C(=O)N2c3ccccc3CC2C)cc(OC)c1OC (stereo not given),5,2%,-82*,3%,14%[38.3 µM]
Cn1c(-c2nc(-c3ccccc3)cs2)nc2ccccc21,-5,6%,nt,-4%,12%
CC(C)C1NC(C(=O)O)Cc2c1[nH]c1ccccc21 (stereo not given),nt,nt,nt,nt,0%
CCC(C)NC(=O)Cn1c(=O)n(CCCCCC(=O)Nc2ccccc2)c(=O)c2sccc21 (stereo not given),nt,nt,-21,2%,-4%
CSc1nnc2c3ccccc3n(CCc3ccccc3)c2n1,-10,-27%,-118*,-9%,0%[38.3 µM]
Cn1cccc1/C=N/n1c(-c2ccccc2)n[nH]c1=S,-1,-13%,11,0%,9%[38.3 µM]
CC(C)N(Cc1nc(-c2ccc(Cl)cc2)no1)C(=O)CN(C)S(=O)(=O)c1ccc(Cl)cc1,-2,9%,?,-12%,29%[38.3 µM]
CC(C)c1ccc(NC(=O)COC(=O)[C@H](CCC(N)=O)NC(=O)c2ccc(F)cc2)cc1,-13,nt,-12,-3%,-1%
CCOc1ccc2c(c1)sc(N)[n+]2Cc1cc(C)cc2cccnc12,21,nt,-85*,-1%,27%
CCc1nnc(NC(=O)C2CCN(S(=O)(=O)Cc3ccccc3)CC2)s1,-7,nt,-100*,4%,-2%
COc1cc(C2NC(=O)NC(C)=C2C(=O)Nc2cc(C)cc(C)c2)ccc1O (stereo not given),-1,nt,nt,nt,nt
O=c1c2ccccc2c2ccccc2c(=O)n1Cc1ccco1,1,-7%,0,-3%,6%[38.3 µM]
COc1cccc2[nH]c3c(=O)n(CCN(C)C)cnc3c12,-21,3%,-87*,0%,-1%[38.3 µM]
COc1ccc(OCC(O)CN2CCN(c3ccccc3)CC2)cc1 (stereo not given),nt,nt,nt,nt,1%
CC1=NOC(=O)/C1=C\c1ccc(-c2cc(Cl)ccc2Cl)o1,1,2µM*,-16,-5%,?
C=CCC1(O)CCOc2ccccc21 (stereo not given),nt,nt,nt,nt,7%
CCOC(=O)c1sc2nc(NC(=O)C3CCCCC3)sc2c1C,-3,2%,8,2%,?
CCOc1ccc(NC(=O)CC2C(=O)N(CC)C(=S)N2CCNC(C)=O)cc1 (stereo not given),nt,nt,11,0%,3%
Cc1cccc(/C=C(\c2nc3ccccc3[nH]2)S(=O)(=O)c2ccccc2)c1,20,nt,-82*,-2%,-8%
O=C(CCCOc1ccc(Cl)cc1)N1CCCCC1,21,2%,-8,3%,23%[38.3 µM]
Cn1ccnc1SCC(=O)Nc1ccc(Oc2ccccc2)cc1,-4,11%,-19,9%,12%[38.3 µM]
O=C1C=CC2=C3c4cc(O)c(O)cc4C[C@@]3(O)COC2=C1,nt,nt,nt,nt,15%
CCC1(C)N(O)C(C)(C)C(c2ccc(F)cc2)=[N+]1[O-] (stereo not given),-7,nt,-100*,-5%,-2%
CCc1cc2c3c(c(=O)oc2cc1OC)CCCC3,7,1%,27,-10%,35%[38.3 µM]
CCCC(=O)NC(c1cccs1)c1cc([N+](=O)[O-])c2cccnc2c1O (stereo not given),-2,nt,-27,?,2%
